Test results: publication PMC9911399, “Two distinct binding modes provide the RNA-binding protein RbFox with extraordinary sequence specificity”
Changes are numbered by the printed parent chain; changes in the protein carry UniProt numbers. The full ranking holds about 16,000 sequences; the median of “ka relative to ugcaugu” is about 0.096, and the highest 2% start at about 0.35. Only a selection was taken, and the highest values are over-represented in it overall.

T1: RBFOX1 RRM RbFoxmut (Fox-RRM*) (Homo sapiens, UniProt Q9NWB1 109-208, R118D;E147R;N151S;E152T)
T1 sequence: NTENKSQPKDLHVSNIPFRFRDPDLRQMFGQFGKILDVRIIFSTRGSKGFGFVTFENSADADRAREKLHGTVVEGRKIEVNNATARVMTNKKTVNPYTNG

B1: UUUUCUG (DNA:RNA)
RNA: GGGAGACCGGAAUUCAGAUUGUCCUUUUCUGUUAAAUCCCGUCGUAGCCACCA
DNA 1: CAATCTGAATTCCGGTCTCCC
DNA 2: TGGTGGCTACGACGGGATT
B2: UCCUCCG (DNA:RNA)
RNA: B1 RNA with U26C, U27C, U30C
DNA 1: CAATCTGAATTCCGGTCTCCC
DNA 2: TGGTGGCTACGACGGGATT
B3: GCCCAGU (DNA:RNA)
RNA: GGGAGACCGGAAUUCAGAUUGUCCGCCCAGUUUAAAUCCCGUCGUAGCCACCA
DNA 1: CAATCTGAATTCCGGTCTCCC
DNA 2: TGGTGGCTACGACGGGATT
B4: GGGGUUG (DNA:RNA)
RNA: B1 RNA with U25G, U26G, U27G, U28G, C29U
DNA 1: CAATCTGAATTCCGGTCTCCC
DNA 2: TGGTGGCTACGACGGGATT
B5: GGGGUCG (DNA:RNA)
RNA: B3 RNA with C26G, C27G, C28G, A29U, G30C, U31G
DNA 1: CAATCTGAATTCCGGTCTCCC
DNA 2: TGGTGGCTACGACGGGATT
B6: CGGGUUG (DNA:RNA)
RNA: B1 RNA with U25C, U26G, U27G, U28G, C29U
DNA 1: CAATCTGAATTCCGGTCTCCC
DNA 2: TGGTGGCTACGACGGGATT
B7: CGGGUCG (DNA:RNA)
RNA: B1 RNA with U25C, U26G, U27G, U28G, C29U, U30C
DNA 1: CAATCTGAATTCCGGTCTCCC
DNA 2: TGGTGGCTACGACGGGATT
B8: CGGUUGA (DNA:RNA)
RNA: B3 RNA with G25C, C26G, C27G, C28U, A29U, U31A
DNA 1: CAATCTGAATTCCGGTCTCCC
DNA 2: TGGTGGCTACGACGGGATT
B9: GGGUCCG (DNA:RNA)
RNA: B1 RNA with U25G, U26G, U27G, U30C
DNA 1: CAATCTGAATTCCGGTCTCCC
DNA 2: TGGTGGCTACGACGGGATT
B10: GGGUUGA (DNA:RNA)
RNA: B3 RNA with C26G, C27G, C28U, A29U, U31A
DNA 1: CAATCTGAATTCCGGTCTCCC
DNA 2: TGGTGGCTACGACGGGATT
B11: GGGGGGG (DNA:RNA)
RNA: B3 RNA with C26G, C27G, C28G, A29G, U31G
DNA 1: CAATCTGAATTCCGGTCTCCC
DNA 2: TGGTGGCTACGACGGGATT
B12: GUCGGGG (DNA:RNA)
RNA: B3 RNA with C26U, C28G, A29G, U31G
DNA 1: CAATCTGAATTCCGGTCTCCC
DNA 2: TGGTGGCTACGACGGGATT
B13: CACCGGG (DNA:RNA)
RNA: B3 RNA with G25C, C26A, A29G, U31G
DNA 1: CAATCTGAATTCCGGTCTCCC
DNA 2: TGGTGGCTACGACGGGATT
B14: GGGUUAA (DNA:RNA)
RNA: B3 RNA with C26G, C27G, C28U, A29U, G30A, U31A
DNA 1: CAATCTGAATTCCGGTCTCCC
DNA 2: TGGTGGCTACGACGGGATT
B15: CGGGGGG (DNA:RNA)
RNA: B3 RNA with G25C, C26G, C27G, C28G, A29G, U31G
DNA 1: CAATCTGAATTCCGGTCTCCC
DNA 2: TGGTGGCTACGACGGGATT

target: T1, RBFOX1 RRM RbFoxmut (Fox-RRM*); assay: EMSA; HiTS-Eq, 1 nM pool, 10 min; buffer printed only for the single-RNA assays: 10 mM Tris pH 7.5, 150 mM NaCl, 3.4 mM EDTA, 0.001% NP-40, 30 C; conditions: tags: His6 N-terminal (pET28a); label: 5' 32P
Summary of the method: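 Purified RbFox RRM (wild type or mutant) was equilibrated for 10 min in 50 µL with 1 nM of a 5′-radiolabelled pool of RNA with 7 randomized nucleotides, its flanks annealed to DNA oligonucleotides, across increasing protein concentrations. Free RNA was separated by 8% native PAGE, excised, reverse-transcribed, PCR-barcoded and sequenced on an Illumina HiSeq 2500. Relative association constants came from read-count changes of each variant against the control reaction, normalised to the cognate motif.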

Binder	binding signal
B1	0.0689 KA relative to UGCAUGU
B2	0.0609 KA relative to UGCAUGU
B3	0.102 KA relative to UGCAUGU
B4	0.609 KA relative to UGCAUGU
B5	0.357 KA relative to UGCAUGU
B6	0.66 KA relative to UGCAUGU
B7	0.259 KA relative to UGCAUGU
B8	0.139 KA relative to UGCAUGU
B9	0.238 KA relative to UGCAUGU
B10	0.356 KA relative to UGCAUGU
B11	0.0675 KA relative to UGCAUGU
B12	0.101 KA relative to UGCAUGU
B13	0.0671 KA relative to UGCAUGU
B14	0.0954 KA relative to UGCAUGU
B15	0.0805 KA relative to UGCAUGU
